# High-throughput results (PubChem BioAssay)
# Pf growth 96h = inhibits malaria parasite growth, 96 h; P. falciparum luciferase reporter growth, 96 h; AID 504834; Potency, µM (titrated, usually from 28.7 µM), inactives show at the highest dose activity change, negative = inhibition, usual class: inhibitors; 320,000 tested, 6.9% active; further: potency means the concentration at half of the fitted maximal effect; on the % scale 0 is the no-effect control and ±100 the full control effect
#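 Delayed-death screen, second-generation endpoint: infected erythrocytes, 2% hematocrit, 0.05% parasitemia final; 96 hours at 37 C, 5% CO2; luciferase detection reagent; luminescence decrease equals reduced growth.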
# CHX counter = counter-screen hit for Shiga toxin inhibitors, cycloheximide; max response, %; 300,000 tested, 12% active; cell reporter, cycloheximide protein synthesis inhibition counterscreen; in the data active means max response mostly above about 13%, no sharp cut-off; inactive means mostly below about 14%; further: read at 38.3 µM for the half of the compounds with a filed dose; 0% is about no effect
# NS1 inh = influenza NS1 inhibition | Potency, µM (highest dose often 46.1 µM), for the others: at the top dose activity, positive = more growth | 270,000 tested, 0.4% active; calls by dose curve; further: potency means the concentration at half of the fitted maximal effect; actives are rising curves; nearly all actives have a fitted effect of over 50% in size
#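 Growth recovery, yeast-based: influenza A NS1 expressed in S. cerevisiae causes slow growth, and suppressors are detected by OD600. The parent strain without NS1 is used as positive control.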
# Pf growth 48h = P. falciparum growth inhibition at 48 hours (one generation) | Potency, µM (series often up to 28.7 µM), for inactives: at the top dose activity change, negative = inhibition, most hits filed as inhibitors | 310,000 tested, 5.9% active | P. falciparum luciferase growth in erythrocytes, 48 h | AID 504832; further: potency means the concentration at half of the fitted maximal effect; on the % scale 0 is the no-effect control and ±100 the full control effect
#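 Cell-based growth assay: transgenic P. falciparum expressing firefly luciferase, cultured in red cells within RPMI 1640 containing 0.5% w/v Albumax, 24 mM bicarbonate and gentamycin. A drop in luciferase activity indicates inhibition.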
# Shiga inhibitor = blocks Shiga toxin action in Vero cells. Vero cells, Shiga toxin protein synthesis inhibition reporter. inhibition, % at 38.7 µM. 290,000 tested, 9.2% active. AID 2315; in the data active means inhibition mostly above about 28%, no sharp cut-off; inactive means mostly below about 43%; further: 0% is about no effect
# * = called active by the depositor; i = inactive; ? = inconclusive; / = not tested or not shown; [ ] = another dose, or the depositor's remark. Sampled rows, rich in hits. Any-hit rate of the full collection: about 21%. Unless noted, the call rests on the fitted dose curve; in most records, active means well fitted inhibition curve with a large enough effect; inconclusive means small, poorly fitted or top-dose-only effect, or another doubt; inactive means no such curve, though single readings can be large or run the other way.
SMILES,Pf growth 96h,CHX counter,NS1 inh,Pf growth 48h,Shiga inhibitor
O=C(C[n+]1cnn(CC(=O)c2ccc(Cl)cc2Cl)c1)c1ccc([N+](=O)[O-])cc1,?,-3,?,3.7µM*,-12
O=C(NN1C(=O)c2ccccc2NC1c1ccco1)c1ccc([N+](=O)[O-])cc1 (centres undefined),2%,1,/,11%,-10
S=C1NCCOCCOCCOCCNC(=S)N2CCOCCOCCN1CCOCCOCC2,-14%,-3,-1%,12%,-9
CC(CN1CCCCC1)OC(=O)c1cccc(F)c1 (centres undefined),11%,18*,-9%,32%,28*
O=C(O)CN1C(=O)/C(=C\c2ccccc2OCc2ccc(Cl)cc2Cl)SC1=S,?,16*,18%,105%,38*
c1ccc(-c2cn(C[C@H]3CC[C@H](Cn4cc(-c5ccccn5)nn4)O3)nn2)nc1,-28%,0,23%,?,16
O=C(c1ccc2c(c1)OCO2)N1CCN(S(=O)(=O)N2CCCCC2)CC1,20%,2,8%,-22%,-16
CCCn1cnc2cc(NCc3cccs3)ccc21,47%,33*,9%,57%,106*
Cc1cc(OCc2cc(C(=O)N(C)Cc3ccccn3)no2)cc(C)c1Cl,34%,92*,-30%,6%,106*
CC1(C)CC(=O)c2cnc(N3CCc4ccccc4C3)nc2C1,0%,24*,0%,118%,89*
CC[n+]1ccc(C)c2cc(P(=O)(c3ccccc3)c3ccccc3)ccc21,?,-2,2%,13µM*,-7
Cc1cccc(C)c1Nc1nnc(SC/C(O)=C(\C#N)c2nc3ccccc3[nH]2)s1,?,-2,?,?,9
CCOc1ccc(Cl)cc1CNCCCSc1ncccn1,13µM*,-1,-9%,27%,-1
Cc1nc2cc(NC(=O)CCS(=O)(=O)c3ccccc3)ccc2s1,140%,37*,-2%,201%,58*
O=C(Nc1c2c(nn1-c1ccc([N+](=O)[O-])cc1)CS(=O)(=O)C2)c1ccccc1F,-6%,8,-9%,20%,-6
COc1ccc(-c2noc(N3CCCC(C(=O)Nc4ccc(F)cc4F)C3)n2)cc1 (centres undefined),9.3µM*,14*,-25%,21%,23*
COCCn1c(C)cc(C(=O)CSc2nc3ccccc3c(=O)n2Cc2ccco2)c1C,-4%,23*,28%,34%,96*
Nc1nonc1C(=O)NCCNC(=O)c1ccc(Cl)c(Cl)c1,-2%,-4,5%,4%,-14
Cc1ccc(NCc2n[nH]c(=S)n2-c2ccccc2)c(C)c1,16%,-4,/,-11%,-1
CC(=O)N1C=CN(C(C)=O)C(c2cn(C)c3ccccc23)C1c1cn(C)c2ccccc12 (centres undefined),80%,-4,?,3.3µM*,-4
CCOC(=O)COc1c(OC)cc(Cl)cc1C1Nc2ccccc2C(=O)N1c1cccc(C)c1 (centres undefined),?,11,?,?,25
Cc1ccc(-n2c(C)cc(/C=N/NC(=O)CN(c3ccc(C)cc3C)S(C)(=O)=O)c2C)cc1,?,-2,11%,12µM*,-9
CN(Cc1ccccc1)C(=O)CSc1nc2ccccc2c(=O)n1Cc1ccco1,?,38*,-7%,-11%,39
COc1cc(/C=C/C(=O)N2CCN(CC(O)COc3ccccc3)CC2)cc(OC)c1OC (centres undefined),4.1µM*,-3,-7%,?,-14
O=C(NCc1ccc(Cl)cc1)c1cc(=O)[nH]c2ccccc12,1%,3,6%,-8%,11
SMILES,Pf growth 96h,CHX counter,NS1 inh,Pf growth 48h,Shiga inhibitor
Cc1c(C(=O)Nc2ccccn2)oc2c(Cl)cccc12,42%,/,/,34%,/
COc1cc(C(=O)O)cc(NC(=O)c2ccco2)c1OC,1%,-4,3%,34%,-10
C[C@H]1CCC(=O)N([C@H](COc2ccccc2)Cc2ccccc2)CC1,?,-2,-58%,?,-1
Nc1[nH]ncc1-c1ccc(Cl)cc1,?,-1,/,-2%,-7
Cc1cnc(C(=O)Oc2ccc(-c3ccccc3)cc2)cn1,-26%,5,6%,-7%,-6
CC(C)=CCC/C(C)=C/CC/C(C)=C/CC/C(C)=C/C(=O)O,/,1,/,/,12
CCCCc1ncc(/C=C(\Cc2cccs2)C(=O)O)n1Cc1ccc(C(=O)O)cc1,-8%,/,/,-7%,/
CCC(C)C(=O)N1c2ccccc2C(=C2SC(C(=O)OC)=C(C(=O)OC)S2)C(=S)C1(C)C (centres undefined),?,9,-14%,9.3µM*,21
O=C(c1ccc(F)cc1)N1CCC(c2ccccc2)C1 (centres undefined),33%,41*,-4%,?,68*
Cc1cc(C)n(CC(=O)O)c(=O)c1[N+](=O)[O-],49%[5.75 µM],4,/,8%,16
CN1C(=O)C(=Cc2ccccc2OCc2ccccc2Cl)C(=O)N(C)C1=O,19%,10,-7%,19%,-1
Cc1ccc(NC(=O)c2cc(-c3ccco3)on2)cc1C,?,38*,-53%,332%,99*
Cc1ccc(Sc2c([N+](=O)[O-])c(=O)n(C)c3ccccc23)cc1,188%,10*,0%,?,11
O=C(Nc1ccccc1Cl)C1CCCN1C(=O)OCc1ccccc1 (centres undefined),?,9,-16%,12%,-10
O=C(c1cccc2ccccc12)C1CCCN(C(=O)CCc2cnccn2)C1 (centres undefined),?,15*,-5%,-18%,14
CC1(CCc2ccccc2)NC(=S)N(c2ccccc2)N1 (centres undefined),?,40*,14%,12%,42*
COc1ccccc1CNS(=O)(=O)c1ccc2c(c1)CC(C)N2C(=O)C1CCC1 (centres undefined),-21%,9,14%,?,-2
Cc1cccc(CNS(=O)(=O)c2ccc(-c3ccc(=O)[nH]n3)s2)c1,53%,7,4%,3%,-4
COC(=O)[C@@H]1CCCN1C(=O)[C@@H](NC(=O)OC(C)(C)C)C(C)C,/,-2,/,/,10
CN(c1ccccc1)S(=O)(=O)c1cccc(NC(=O)COC(=O)C2CCCCC2)c1,18%,-1,7%,-6%,-8
O=C(Cc1ccccc1)Nc1cccc(N2C(=O)C=CC2=O)c1,-25%,-3,-24%,-2%,15
COC(=O)c1ccccc1S(=O)(=O)N1Cc2cc([N+](=O)[O-])ccc2Oc2ccccc21,/,-3,9%,-5%,-27
CCOc1cc(/C=C2/SC(=S)NC2=O)ccc1OC(=O)c1ccco1,6%,12*,/,30%,44
Nc1nc(N)c(N=Nc2ccc(C(=O)O)c(O)c2)c(N)n1,/,/,-4%,/,/
